Inconclusive results are not listed. Active and inactive are the calls of the source. Calls come from the whole dose curve; as a rule, active = well fitted curve in the direction sought with a large enough effect; inconclusive = small, poorly fitted or top-dose-only effect, or another doubt; inactive = no such curve, though single readings can be large; an effect the other way counts as inactive or inconclusive.
Columns and labels:
[1] = molecular target: Calcium and integrin-binding protein 1 (Homo sapiens) (UniProt Q99828); experiment: Primary qHTS for Identification of Calcium Integrin Binding Protein 1 (CIB1) Competitor (AID 1508620);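 note: GST tagged CIB1 binding a fluorescein labelled alphaIIb integrin peptide tracer; top concentration of the series differs between compounds; % is set by controls: 0 for no effect and ±100 for the full control effect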
Calcium and integrin-binding protein 1 (Homo sapiens), sequence (Q99828 whole entry, looked up): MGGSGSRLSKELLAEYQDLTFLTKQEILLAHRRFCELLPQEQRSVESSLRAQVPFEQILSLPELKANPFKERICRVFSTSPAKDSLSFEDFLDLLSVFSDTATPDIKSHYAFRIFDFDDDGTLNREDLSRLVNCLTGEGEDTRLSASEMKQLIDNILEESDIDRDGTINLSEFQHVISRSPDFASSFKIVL
In short: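 Fluorescence polarization competition: GST-tagged CIB1 (1 uM final) preincubated with compound 15 min at room temperature, then FITC-labelled alphaIIb peptide (100 nM final) added. After 15 min at room temperature, polarization read at Ex 480/Em 540.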

[2] = Primary qHTS for inhibitors of nuclear receptor binding SET domain protein 2 (NSD2) in an isogenic RCH-ACV NSD2 p.E1099K mutant (9B) (AID 1645876); note: nearly all actives have a fitted effect of over 70% in size; note: potency is the fitted concentration of half-maximal effect
[3] = molecular target: Phospholipid hydroperoxide glutathione peroxidase GPX4 (Homo sapiens) (UniProt P36969); experiment: Primary qHTS Assay for Inhibitors of Recombinant Selenoprotein Glutathione Peroxidase 4 (GPX4) (AID 1845192); note: nearly all actives have a fitted effect of over 65% in size; for activity change, negative = inhibition: % is set by controls: 0 for no effect and ±100 for the full control effect
Phospholipid hydroperoxide glutathione peroxidase GPX4 (Homo sapiens), sequence (P36969 whole entry, looked up): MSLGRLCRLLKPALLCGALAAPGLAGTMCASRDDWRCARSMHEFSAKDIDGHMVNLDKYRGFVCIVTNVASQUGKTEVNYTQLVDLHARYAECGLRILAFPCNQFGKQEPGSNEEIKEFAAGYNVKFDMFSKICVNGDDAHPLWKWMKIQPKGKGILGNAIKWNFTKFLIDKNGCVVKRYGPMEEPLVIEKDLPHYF
In short: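 GR-coupled assay: recombinant GPX4 preincubated 30 min with compound at room temperature; final 200 nM GPX4, 1 mM GSH, 0.5 mM cumene hydroperoxide, 0.5 mM NADPH, 100 nM GR, 0.01% BSA, pH 7.5 Tris. NADPH fluorescence (340/450 nm) read at 0 and 15 min.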

[4] = molecular target: Luciferin 4-monooxygenase (Photinus pyralis) (UniProt P08659); experiment: Primary firefly luciferase (FLuc) qHTS assay for identification of artifact compounds. (AID 1845220); details: outcome: dose series up to 54.1 µM unless noted; note: nearly all actives have a fitted effect of over 60% in size;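 for activity change, negative = inhibition: plate controls were DMSO vehicle for no effect and no enzyme for full effect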
In short: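 Titrated compounds were incubated 15 min at RT, protected from light, with luciferin and ATP at 10 uM; reaction started with 10 nM FLuc, luminescence imaged at 5 min, and concentration-response fitted by Hill equation.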

[5] = Primary fluorescence-based thiol-reactive (MSTI) qHTS assay for identification of artifact compounds. (AID 1845221); note: nearly all actives have a fitted effect of over 65% in size; note: potency is the fitted concentration of half-maximal effect;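 for activity change, negative = thiol reactive: thiol-reactive compounds lower the probe fluorescence signal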
In short: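 Curve-fitted percent inhibition (4-parameter Hill) derived from fluorescence, Ex 525/Em 598 nm, scaled with Acetyl-MSTI and MSTI; 1 h incubation at room temperature.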

[6] = system: Nanoluciferase (engineered Oplophorus gracilirostris luciferase); experiment: Primary Nanoluciferase (NLuc) qHTS assay for identification of artifact compounds. (AID 1845222);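 note: NLuc secreted into diluted conditioned medium of S16 cells; 0% = DMSO and -100% = no enzyme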
In short: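 qHTS format, against NLuc in S16 cell-conditioned medium. Nano-Glo substrate 1:100 was added after 15 min at room temperature. Luminescence was taken after a further 5 min.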

[7] = Primary redox qHTS assay for identification of artifact compounds. (AID 1845223);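 note: 0% = DMSO and 100% = reference compound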
In short: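 Amplex Red (25 uM) and HRP (250 mU/mL) in HBSS, with compounds for 15 min, then 250 uM DTT for 30 min, room temperature, dark. Fluorescence 525/598 nm read; normalized to DMSO and 10 uM DA3003; Hill fit.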

CRL-7250 = normal cell line; experiment: Cytotoxic Profiling of Annotated Libraries Using Quantitative High-Throughput Screening (AID 1296008); details: Five cell lines viability, CellTiter-Glo ATP luminescence, 48-72 h; max response: hits give low values; note: nearly all actives have a fitted effect of over 60% in size; note: potency is the fitted concentration of half-maximal effect
In short: (§1)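 Cells exposed to compounds for 48 or 72 hr at 37 degrees Celsius. Viability read as ATP-coupled luminescence with CellTiter-Glo after 10 min at room temperature.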

HEK293 = experiment: as above; details: Five cell lines viability, CellTiter-Glo ATP luminescence, 48-72 h; max response: hits give low values
In short: as §1

JEG-3 = experiment: Primary qHTS to identify gynecologic anti-cancer compounds using libraries of approved drugs and bioactive compounds (AID 1345084); details: Gynecologic cancer cell panel viability, ATPlite luminescence, 48 h; series mostly up to 57.5 µM; note: nearly all actives have a fitted effect of over 55% in size; note: potency is the fitted concentration of half-maximal effect; for activity change, negative = cytotoxicity: % is set by controls: 0 for no effect and ±100 for the full control effect
In short: (§2)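 Cytotoxicity screen measuring ATP content by luciferase luminescence. Each compound is applied at five concentrations for 48 h at 37 C with 5% CO2.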

OV90 = experiment: as above; details: Gynecologic cancer cell panel viability, ATPlite luminescence, 48 h; series mostly up to 57.5 µM
In short: as §2

Tov112D = experiment: as above; details: Gynecologic cancer cell panel viability, ATPlite luminescence, 48 h; series mostly up to 57.5 µM
In short: as §2

NIH3T3 = experiment: Cytotoxic Profiling of Annotated Libraries Using Quantitative High-Throughput Screening (AID 1296008); details: Five cell lines viability, CellTiter-Glo ATP luminescence, 48-72 h; max response: hits give low values; note: nearly all actives have a fitted effect of over 60% in size; note: potency is the fitted concentration of half-maximal effect
In short: as §1

C33A = experiment: Primary qHTS to identify gynecologic anti-cancer compounds using libraries of approved drugs and bioactive compounds (AID 1345084); details: Gynecologic cancer cell panel viability, ATPlite luminescence, 48 h; series mostly up to 57.5 µM; note: nearly all actives have a fitted effect of over 55% in size; note: potency is the fitted concentration of half-maximal effect; for activity change, negative = cytotoxicity: % is set by controls: 0 for no effect and ±100 for the full control effect
In short: as §2

CAOV3 = experiment: as above; details: Gynecologic cancer cell panel viability, ATPlite luminescence, 48 h; series mostly up to 57.5 µM
In short: as §2

CASKI = experiment: as above; details: Gynecologic cancer cell panel viability, ATPlite luminescence, 48 h; series mostly up to 57.5 µM
In short: as §2

Es-2 = experiment: as above; details: Gynecologic cancer cell panel viability, ATPlite luminescence, 48 h; series mostly up to 57.5 µM
In short: as §2

Hek293T = experiment: as above; details: Gynecologic cancer cell panel viability, ATPlite luminescence, 48 h, control line for the selectivity index; series mostly up to 57.5 µM
In short: as §2

PA-1 = experiment: as above; details: Gynecologic cancer cell panel viability, ATPlite luminescence, 48 h; series mostly up to 57.5 µM
In short: as §2

Tov-21-G = experiment: as above; details: Gynecologic cancer cell panel viability, ATPlite luminescence, 48 h; series mostly up to 57.5 µM
In short: as §2

C=C1C(=O)CC2OC2(C)CC2OC(=O)C(=C)C2C(O)C1OC(=O)/C(C)=C\C (stereo not drawn)
inactive: Potency [1] | Potency [3] | outcome [4] | Potency [5] | Potency [6] | Potency [7] | Potency (JEG-3) | Potency (OV90) | Potency (Tov112D)
active: Potency [2] 2.26 µM | Potency (CRL-7250) 10.1 µM | Potency (HEK293) 4.53 µM

CCN1C[C@]2(COC)CC[C@H](O)[C@@]34C5C[C@@H]6[C@@H](OC)C[C@@](OC(C)=O)(C5[C@@H]6OC(C)=O)[C@H]([C@H](OC)C23)[C@@H]14 (stereo partly drawn)
inactive: Potency [1] | Potency [2] | Potency [3] | outcome [4] | Potency [5] | Potency [7] | max response (CRL-7250) 0.922% | max response (HEK293) 3.98% | max response (NIH3T3) 2.14% | Potency (C33A) | Potency (CAOV3) | Potency (CASKI) | Potency (Es-2) | Potency (Hek293T) | Potency (JEG-3) | Potency (OV90) | Potency (PA-1) | Potency (Tov-21-G) | Potency (Tov112D)

CC(=O)O[C@H]1C[C@]2(O)[C@@H]3CC[C@@H]4C[C@@H](O)CC[C@]4(C)[C@H]3CC[C@]2(C)[C@H]1c1ccc(=O)oc1
inactive: Potency [1] | Potency [3] | outcome [4] | Potency [5] | Potency [6] | Potency [7] | max response (NIH3T3) -9.3%
active: Potency [2] 0.0459 µM | Potency (CRL-7250) 0.0517 µM | Potency (HEK293) 0.0461 µM | Potency (C33A) 0.0282 µM | Potency (CAOV3) 0.158 µM | Potency (CASKI) 0.398 µM | Potency (Es-2) 0.1 µM | Potency (Hek293T) 0.0891 µM | Potency (JEG-3) 0.316 µM | Potency (PA-1) 0.1 µM | Potency (Tov-21-G) 0.0891 µM

COc1ccc2c(c1)c(CCN(C)C)cn2S(=O)(=O)c1ccccc1
inactive: Potency [1] | Potency [3] | outcome [4] | Potency [5] | Potency [6] | Potency [7] | max response (CRL-7250) 1.29% | outcome (NIH3T3) | Potency (C33A) | Potency (CAOV3) | Potency (CASKI) | Potency (Es-2) | Potency (Hek293T) | Potency (JEG-3) | Potency (OV90) | Potency (PA-1) | Potency (Tov-21-G) | Potency (Tov112D)

C#C[C@]1(O)CC[C@H]2[C@@H]3CC[C@H]4Cc5nc6nc7ccccc7n6cc5C[C@]4(C)[C@H]3CC[C@@]21C
active: Potency [2] 12.9 µM | Potency (HEK293) 14.6 µM
inactive: Potency [1] | Potency [3] | outcome [4] | Potency [5] | Potency [6] | Potency [7] | max response (CRL-7250) 1.18% | Potency (C33A) | Potency (CAOV3) | Potency (CASKI) | Potency (Es-2) | Potency (Hek293T) | Potency (JEG-3) | Potency (OV90) | Potency (PA-1) | Potency (Tov112D)

C/C=C(\C)C(=O)OC1CC2C(CC=C3CC(OC4CC(OC)C(OC5CC(OC)C(OC6CC(OC)C(OC7CC(OC)C(O)C(C)O7)C(C)O6)C(C)O5)C(C)O4)CCC32C)C2(O)CCC(C(C)=O)C12C (stereo not drawn)
inactive: Potency [1] | activity change, negative = inhibition [4] 3.09% [at 11.6 µM] | activity change, negative = thiol reactive [5] 0.247% [at 11.5 µM] | activity, negative = inhibition [6] 1.71% [at 11.6 µM] | redox activity (% of DA3003) [7] 4.9% [at 11.5 µM] | max response (CRL-7250) -2.08% | outcome (NIH3T3) | activity change, negative = cytotoxicity (C33A) -3.2% [at 11.6 µM] | activity change, negative = cytotoxicity (CAOV3) 3.23% [at 11.6 µM] | activity change, negative = cytotoxicity (CASKI) -11.1% [at 11.6 µM] | activity change, negative = cytotoxicity (Es-2) -0.231% [at 11.6 µM] | activity change, negative = cytotoxicity (Hek293T) -2.97% [at 11.6 µM] | activity change, negative = cytotoxicity (JEG-3) -3.8% [at 11.6 µM] | activity change, negative = cytotoxicity (OV90) -21.5% [at 11.6 µM] | activity change, negative = cytotoxicity (PA-1) -6.71% [at 11.6 µM] | activity change, negative = cytotoxicity (Tov-21-G) 1.18% [at 11.6 µM] | activity change, negative = cytotoxicity (Tov112D) -0.393% [at 11.6 µM]

CN1Cc2c(ccc3c2OCO3)[C@@H]2[C@H]1c1cc3c(cc1C[C@@H]2O)OCO3
inactive: Potency [1] | Potency [3] | outcome [4] | Potency [5] | Potency [6] | Potency [7]
active: Potency [2] 2.84 µM | Potency (CRL-7250) 4.04 µM | Potency (HEK293) 3.6 µM | Potency (NIH3T3) 2.55 µM | Potency (C33A) 7.08 µM | Potency (Es-2) 4.47 µM | Potency (PA-1) 4.47 µM | Potency (Tov112D) 3.55 µM

c1ccc([C@@H]2C[C@H]2NC2CCNCC2)cc1
inactive: Potency [1] | Potency [2] | Potency [3] | outcome [4] | Potency [5] | Potency [7] | max response (CRL-7250) -8.87% | max response (HEK293) -16.2% | Potency (C33A) | Potency (CAOV3) | Potency (CASKI) | Potency (Es-2) | Potency (Hek293T) | Potency (JEG-3) | Potency (OV90) | Potency (PA-1) | Potency (Tov-21-G) | Potency (Tov112D)

C=C(C)[C@@]12O[C@@H]1[C@@]1(C)C(=CC2=O)CC[C@@H](OC(C)=O)[C@@H]1C
inactive: Potency [1] | outcome [4] | Potency [5] | Potency [6] | Potency [7] | Potency (CAOV3) | Potency (CASKI) | Potency (JEG-3)
active: Potency [2] 4.59 µM | Potency (CRL-7250) 6.51 µM | Potency (HEK293) 3.26 µM | Potency (NIH3T3) 3.66 µM | Potency (Tov-21-G) 10 µM

CN(C)[C@@H]1C(=O)C(C(N)=O)=C(O)[C@@]2(O)C(=O)C3=C(O)c4c(O)ccc(Cl)c4[C@@](C)(O)C3C[C@@H]12 (stereo partly drawn)
active: Potency [5] 1.68 µM
inactive: Potency [2] | Potency [3] | outcome [4] | Potency [6] | max response (CRL-7250) -6.15% | max response (HEK293) 0.697% | outcome (NIH3T3) | Potency (C33A) | Potency (CAOV3) | Potency (CASKI) | Potency (Es-2) | Potency (Hek293T) | Potency (JEG-3) | Potency (OV90) | Potency (PA-1) | Potency (Tov-21-G) | Potency (Tov112D)

CN1C(=O)[C@@H](Cc2c[nH]c3ccccc23)N=C(c2ccccc2F)c2ccccc21
inactive: Potency [1] | outcome [4] | Potency [5] | Potency [6] | Potency [7] | outcome (CRL-7250) | max response (NIH3T3) -3.73% | Potency (C33A) | Potency (CAOV3) | Potency (CASKI) | Potency (Es-2) | Potency (Hek293T) | Potency (JEG-3) | Potency (OV90) | Potency (PA-1) | Potency (Tov-21-G) | Potency (Tov112D)

COC1CC(O[C@H]2CC[C@@]3(C)C(CCC4C3CC[C@]3(C)C(C5=CC(=O)OC5)CCC43O)C2)OC(C)C1OC1OC(COC2OC(CO)C(O)C(O)C2O)C(O)C(O)C1O (stereo partly drawn)
active: Potency [2] 0.975 µM | Potency (CRL-7250) 0.693 µM | Potency (HEK293) 1.74 µM | Potency (C33A) 2.24 µM | Potency (Es-2) 3.16 µM | Potency (Hek293T) 3.55 µM | Potency (PA-1) 2.24 µM | Potency (Tov-21-G) 2.24 µM | Potency (Tov112D) 0.794 µM
inactive: Potency [1] | Potency [3] | activity change, negative = inhibition [4] -3.95% [at 11.6 µM] | activity change, negative = thiol reactive [5] 0.284% [at 11.5 µM] | activity, negative = inhibition [6] 0.592% [at 11.6 µM] | redox activity (% of DA3003) [7] 16.1% [at 11.5 µM] | max response (NIH3T3) 2.72%

Source: PubChem BioAssay (NCATS)
